From PubChem BioAssay (NCATS)
Results filed as inconclusive are left out. The source made the active and inactive calls. Unless noted, calls follow the shape of the dose curve; as a rule, active = well fitted curve in the direction sought with a large enough effect; inconclusive = small, poorly fitted or top-dose-only effect, or another doubt; inactive = no such curve, though single readings can be large; an effect the other way counts as inactive or inconclusive.

What was measured:
[1] = Counterscreen for APE1 Inhibitors: Fluorescent Dye Displacement Validation Assay (AID 1707);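 also: plate controls were ThO with dsDNA and no compound for no effect and ThO without dsDNA for full effect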
Procedure, shortened: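 Reaction mixture of 250 nM Thiazole Orange and 50 nM double-stranded abasic-site DNA was dispensed, compounds were pin-transferred, and fluorescence was read at endpoint (480 nm ex, 540 nm em). Reduced fluorescence indicated dye displacement by DNA binding.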

[2] = qHTS for differential inhibitors of proliferation of Plasmodium falciparum line 7G8 (AID 1815);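 also: parasite growth measured after three days of incubation; plate controls were vehicle wells for no effect and reference inhibitor wells for full effect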
[3] = qHTS for differential inhibitors of proliferation of Plasmodium falciparum line GB4 (AID 1816); conditions: Potency: Plasmodium falciparum GB4 proliferation inhibition;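 also: parasite growth measured after 72 h incubation; 0% = vehicle DMSO and -100% = reference inhibitor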
[4] = qHTS for differential inhibitors of proliferation of Plasmodium falciparum line 3D7 (AID 1876);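 also: parasite growth measured after three days of culture; 0% = vehicle wells and -100% = reference inhibitor wells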
[5] = qHTS for differential inhibitors of proliferation of Plasmodium falciparum line D10 (AID 1877);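 also: parasites grown with compound for 72 h before DNA staining; plate controls were vehicle wells for no effect and reference inhibitor wells for full effect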
[6] = qHTS for differential inhibitors of proliferation of Plasmodium falciparum line Dd2 (AID 1882); conditions: Potency: Plasmodium falciparum Dd2 proliferation inhibition;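 also: series mostly up to about 29 µM; compound exposure of 72 h on infected erythrocytes; plate controls were DMSO vehicle for no effect and 0.29 µM artemisinin for full effect; nearly all actives have a fitted effect of over 65% in size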
Procedure, shortened: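 RBC culture, 0.3% parasitemia / 2.5% Hct final; cpd added by pin tool in DMSO; 72 h, 37 C, 5% CO2; lysis buffer + SYBR Green I, o/n RT dark; FI 485/535; norm. to artemisinin 0.29 uM and DMSO.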

[7] = qHTS for differential inhibitors of proliferation of Plasmodium falciparum line W2 (AID 1883); conditions: Potency: Plasmodium falciparum W2 proliferation inhibition;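 also: parasites grown with compound for 72 h before lysis and staining; 0% = vehicle wells and -100% = control inhibitor wells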
[8] = qHTS for differential inhibitors of proliferation of Plasmodium falciparum line HB3 (AID 1886); conditions: Potency: Plasmodium falciparum HB3 proliferation inhibition;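 also: parasites grown with compound for 72 h before SYBR Green readout; plate controls were vehicle for no effect and reference inhibitor for full effect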
[9] = target: Ferritin light chain (Equus caballus) (UniProt P02791); test: qHTS Validation Assay for Identification of Novel General Anesthetics (AID 2323); also: series mostly up to about 77 µM; % is scaled to controls: 0 for no effect and ±100 for the full control effect
Procedure, shortened: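 Normalized fluorescence response, scaled between free 1-AMA and 1-AMA/apoferritin complex, fitted to a four-parameter Hill equation for concentration-effect values. Binding mix: 10 uM horse-spleen apoferritin, 50% saturated 1-AMA in PBS; read 380/535 nm after 10 min.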

[10] = target: ATP-dependent DNA helicase Q1 (Homo sapiens) (UniProt P46063); test: qHTS Validation Assay for Inhibitors of RecQ-Like Dna Helicase 1 (RECQ1) (AID 2353);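 also: plate controls were DMSO vehicle for no effect and enzyme-free control for full effect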
Procedure, shortened: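 RECQ1T1 50 nM; forked duplex (20 bp + 30-nt ss tails) 200 nM, ATP 2 mM final; pH 8.0, 2 mM MgCl2, 2.5 ug/ml poly(dI-dC); 15 min compound preincubation; discontinuous kinetic read over 2 h at RT.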

[11] = target: RecQ-like DNA helicase BLM (Homo sapiens) (UniProt P54132); test: qHTS Validation Assay for Inhibitors of Bloom's syndrome helicase (BLM) (AID 2364);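 also: plate controls were DMSO vehicle for no effect and enzyme-free control for full effect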
Procedure, shortened: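 Forked 20-bp duplex substrate (200 nM, TAMRA/BHQ-2) plus 2 mM ATP added after 15 min compound preincubation with 50 nM enzyme, pH 8.0, poly(dI-dC) 2.5 ug/ml. Strand separation followed by fluorescence (525/598 nm) over 2 h, normalized to enzyme-free and DMSO controls.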

[12] = Validation screen for inhibitors of Lassa infection (AID 463096; calls by dose curve; also: % is scaled to controls: 0 for no effect and ±100 for the full control effect)
[13] = Validation screen for small molecules that induce DNA re-replication in MCF 10A normal breast cells (AID 463097); also: 0% is about no effect; nearly all actives have a fitted effect of over 60% in size
Procedure, shortened: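 Following 48 hr compound incubation (37 C, 5% CO2), MCF 10A cells receive Hoechst for 40 min at 37 C. Nuclei are then scanned (excitation 405 nm, emission 500-530 nm) for total fluorescence intensity.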

[14] = Quantitative high throughput screen for delayed death inhibitors of the malarial parasite plastid, 48 hour incubation (AID 488752); also: % is scaled to controls: 0 for no effect and ±100 for the full control effect; nearly all actives have a fitted effect of over 65% in size
Procedure, shortened: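 Luciferase-expressing P. falciparum in RBCs, 2% Hct, 0.1% parasitemia final; RPMI 1640 + 0.5% Albumax; 48 h, 37 C, 5% CO2; luminescence readout, signal drop = growth inhibition.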

[15] = target: M-phase phosphoprotein 8 (Homo sapiens) (UniProt Q99549); test: qHTS Validation Assay for Inhibitors for MPP8 Chromodomain Interactions with Methylated Histone Tails (AID 488949);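 also: 50 nM MPP8 with 50 nM peptide preformed then compounds added for 30 min; AlphaScreen signal from MPP8 chromodomain bound to biotinylated H3K9me3 peptide; top concentration of the series differs between compounds; % is scaled to controls: 0 for no effect and ±100 for the full control effect; nearly all actives have a fitted effect of over 55% in size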
Procedure, shortened: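 Chemiluminescent proximity assay: histidine-tag capture via nickel acceptor beads, biotin peptide via streptavidin donor beads. Protein and peptide each at 50 nM, pH 7.4, with 30 min incubations at room temperature for complex formation, compound exposure and bead binding.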

[16] = target: Transient receptor potential cation channel subfamily V member 1 (Homo sapiens) (UniProt Q8NER1); test: HTS Assay for Compounds that Act as Enhancers of the Vanilloid Receptor 1 (AID 488979); also: 0% is about no effect
Procedure, shortened: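 Calcium influx kinetics via Fluo-8 (480/520 nm) in TRPV1-expressing cells, 2000/well cultured overnight at 35.5C. Compound-alone read 3 min (agonist phase), followed by EC20 capsaicin challenge for 2 min (enhancer phase).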

[17] = target: Thyrotropin receptor (Homo sapiens) (UniProt P16473); test: qHTS Assay for Antagonists of the Thyroid Stimulating Hormone Receptor (AID 488980); also: series mostly up to about 58 µM; 0% is about no effect
Procedure, shortened: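 Inhibition of TSH-stimulated cAMP accumulation was quantified by homogeneous time-resolved FRET in TSHR-transfected HEK293 cells. Agonist: TSH, 4 nM final (EC80).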

[18] = target: Thyrotropin-releasing hormone receptor (Homo sapiens) (UniProt P34981); test: qHTS for Small Molecule Agonists and Allosteric Enhancers of Human TRH Receptor: Validation Screen for Agonists (AID 493127;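 active = calcium activation more than 3 SD above the typical response in the agonist read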;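 also: intracellular calcium rise by fluo-8 fluorescence before TRH EC20 addition; 0% is about no effect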); conditions: TRH receptor agonist cell assay; at 2 µM; stronger effect = higher value
Procedure, shortened: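 Read-out: intracellular calcium release measured kinetically by FDSS (fluo-8, ex 480/em 530 nm), 1 reading/s after a 10-cycle baseline. TRHR cells, 2000/well, cultured 18 h at 33.5C, dye-loaded at room temp. Compound-evoked positive calcium signal flags agonists.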

[19] = target: Galactokinase (Homo sapiens) (UniProt P51570); test: qHTS Validation Assay for Inhibitors of Human Galactokinase (GALK) (AID 493189); also: 0% is about no effect
Procedure, shortened: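 Enzyme activity is inferred from ATP consumption: human GALK phosphorylates galactose (100 uM) using 35 uM ATP for 1 h at room temperature, and luciferase-based Kinase-Glo Plus reports unconsumed ATP.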

[20] = target: Ubiquitin carboxyl-terminal hydrolase 1 (Homo sapiens) (UniProt O94782); test: Inhibitors of USP1/UAF1: Pilot qHTS (AID 504865);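 also: rhodamine fluorescence freed from ubiquitin-rhodamine substrate followed over time; top concentration of the series differs between compounds; % is scaled to controls: 0 for no effect and ±100 for the full control effect; nearly all actives have a fitted effect of over 35% in size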
Procedure, shortened: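 Enzyme-free wells gave the negative control, while test wells held 1nM USP1/UAF1 preincubated with compound for 15 min at room temperature. Ub-Rho at 150nM final started the reaction, and fluorescence at 480/540 nm was recorded kinetically.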

[21] = target: DNA dC->dU-editing enzyme APOBEC-3G (Homo sapiens) (UniProt Q9HC16); test: qHTS for inhibitors of Vif-A3G interactions: Validation (AID 588379); also: 0% is about no effect
Procedure, shortened: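 Yellow fluorescence (Ex 488, Em 500-530) of Vif-coexpressing HeLa A3G-eYFP cells, scanned by Acumen cytometer, reports blocked A3G degradation. Cells plated at 700/well overnight at 37 deg C before compound addition, then a further overnight compound incubation at 37 deg C.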

[22] = target: Voltage-gated inwardly rectifying potassium channel KCNH2 (Homo sapiens) (UniProt Q12809); test: qHTS Assay for Small Molecule Inhibitors of the Human hERG Channel Activity (AID 588834);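 also: top concentration of the series differs between compounds; % is scaled to controls: 0 for no effect and ±100 for the full control effect; lower thallium flux fluorescence means stronger hERG block; nearly all actives have a fitted effect of over 50% in size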
Procedure, shortened: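 Homogeneous FluxOR thallium flux assay using hERG-expressing U2OS cells (BacMam). Compound treatment about 10 minutes preceded stimulation; reduced fluorescence taken as channel block.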

[23] = system: Zika virus NS2B-NS3 protease; test: Primary screen GU AMC qHTS for Zika virus inhibitors (AID 1347154);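 also: 0% = no-inhibitor control and -100% = no-enzyme control; nearly all actives have a fitted effect of over 70% in size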
Procedure, shortened: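 Fluorogenic AMC-substrate cleavage by noncovalent NS2B-NS3 protease complex (25 nM, pH 8.0 Tris buffer with Tween 20) followed for 15 minutes at room temperature (~20% conversion). Percent inhibition from ex340/em450 signal change, fitted by 4-parameter Hill equation.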

[24] = Primary qHTS for small molecule stabilizers of the endoplasmic reticulum resident proteome: Secreted ER Calcium Modulated Protein (SERCaMP) assay (AID 1508630); also: % is scaled to controls: 0 for no effect and ±100 for the full control effect
Procedure, shortened: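 The SH-SY5Y reporter protocol was run at 3 concentrations up to 38.3 uM (primary) or 11 concentrations (follow-up): 16 h compound, 100 nM thapsigargin for 4 h, then extracellular luciferase luminescence.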

Chain of DNA dC->dU-editing enzyme APOBEC-3G (Homo sapiens) (Q9HC16 whole entry, looked up): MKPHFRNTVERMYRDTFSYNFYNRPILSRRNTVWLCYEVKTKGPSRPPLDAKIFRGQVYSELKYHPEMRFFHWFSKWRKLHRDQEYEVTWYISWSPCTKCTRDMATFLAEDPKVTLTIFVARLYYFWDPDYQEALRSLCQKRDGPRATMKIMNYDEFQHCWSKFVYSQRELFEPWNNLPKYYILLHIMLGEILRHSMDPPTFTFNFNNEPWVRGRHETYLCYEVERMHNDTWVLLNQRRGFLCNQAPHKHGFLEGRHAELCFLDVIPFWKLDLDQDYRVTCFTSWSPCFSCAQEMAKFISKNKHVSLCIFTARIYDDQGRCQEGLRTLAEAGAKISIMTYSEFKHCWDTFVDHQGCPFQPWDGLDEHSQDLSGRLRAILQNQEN
Chain of Transient receptor potential cation channel subfamily V member 1 (Homo sapiens) (Q8NER1 whole entry, looked up): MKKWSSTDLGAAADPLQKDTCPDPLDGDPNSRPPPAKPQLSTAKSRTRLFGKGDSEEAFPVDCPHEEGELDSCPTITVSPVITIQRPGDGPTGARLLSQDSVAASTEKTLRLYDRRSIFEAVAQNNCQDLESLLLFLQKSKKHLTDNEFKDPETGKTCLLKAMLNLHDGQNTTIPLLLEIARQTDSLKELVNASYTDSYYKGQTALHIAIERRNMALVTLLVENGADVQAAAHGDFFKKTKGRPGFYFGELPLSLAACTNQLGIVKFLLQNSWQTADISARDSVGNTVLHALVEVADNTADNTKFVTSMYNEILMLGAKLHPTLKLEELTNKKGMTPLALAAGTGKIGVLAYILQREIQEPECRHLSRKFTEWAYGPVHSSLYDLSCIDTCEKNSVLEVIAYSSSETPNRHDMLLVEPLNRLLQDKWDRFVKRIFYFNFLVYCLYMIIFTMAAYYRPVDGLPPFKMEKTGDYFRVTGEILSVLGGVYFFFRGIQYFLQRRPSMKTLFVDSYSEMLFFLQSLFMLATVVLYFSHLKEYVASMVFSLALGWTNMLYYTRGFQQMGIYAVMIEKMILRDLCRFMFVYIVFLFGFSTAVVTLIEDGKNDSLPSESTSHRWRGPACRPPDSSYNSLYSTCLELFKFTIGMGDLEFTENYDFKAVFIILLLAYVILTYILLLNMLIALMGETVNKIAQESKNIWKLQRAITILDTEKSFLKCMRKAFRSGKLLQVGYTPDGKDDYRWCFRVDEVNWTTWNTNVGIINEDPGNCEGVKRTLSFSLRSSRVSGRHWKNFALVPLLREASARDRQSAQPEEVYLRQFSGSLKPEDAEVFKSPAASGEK
Chain of ATP-dependent DNA helicase Q1 (Homo sapiens) (P46063 whole entry, looked up): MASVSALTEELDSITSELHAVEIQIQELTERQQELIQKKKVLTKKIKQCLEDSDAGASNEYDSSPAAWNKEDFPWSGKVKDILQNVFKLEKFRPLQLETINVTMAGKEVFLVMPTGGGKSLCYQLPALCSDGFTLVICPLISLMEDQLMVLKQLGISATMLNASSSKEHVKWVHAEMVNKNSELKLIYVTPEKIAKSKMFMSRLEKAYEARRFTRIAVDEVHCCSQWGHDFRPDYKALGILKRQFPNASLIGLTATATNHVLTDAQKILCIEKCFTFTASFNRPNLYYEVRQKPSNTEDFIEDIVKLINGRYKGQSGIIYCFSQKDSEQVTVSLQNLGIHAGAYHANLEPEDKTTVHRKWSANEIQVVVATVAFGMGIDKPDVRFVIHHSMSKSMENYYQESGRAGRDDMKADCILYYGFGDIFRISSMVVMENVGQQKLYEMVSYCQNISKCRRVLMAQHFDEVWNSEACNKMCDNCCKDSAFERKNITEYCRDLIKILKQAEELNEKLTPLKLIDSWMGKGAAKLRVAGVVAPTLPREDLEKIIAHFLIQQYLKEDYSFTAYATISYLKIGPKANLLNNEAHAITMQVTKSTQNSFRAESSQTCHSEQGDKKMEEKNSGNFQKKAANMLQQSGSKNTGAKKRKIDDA
Chain of Ferritin light chain (Equus caballus) (P02791 2-175 limits assumed): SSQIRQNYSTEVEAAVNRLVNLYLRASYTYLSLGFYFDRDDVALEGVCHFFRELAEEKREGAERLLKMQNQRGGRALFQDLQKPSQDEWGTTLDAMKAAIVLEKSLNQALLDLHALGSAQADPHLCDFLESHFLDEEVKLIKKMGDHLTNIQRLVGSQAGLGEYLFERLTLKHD
Chain of Galactokinase (Homo sapiens) (P51570 whole entry, looked up): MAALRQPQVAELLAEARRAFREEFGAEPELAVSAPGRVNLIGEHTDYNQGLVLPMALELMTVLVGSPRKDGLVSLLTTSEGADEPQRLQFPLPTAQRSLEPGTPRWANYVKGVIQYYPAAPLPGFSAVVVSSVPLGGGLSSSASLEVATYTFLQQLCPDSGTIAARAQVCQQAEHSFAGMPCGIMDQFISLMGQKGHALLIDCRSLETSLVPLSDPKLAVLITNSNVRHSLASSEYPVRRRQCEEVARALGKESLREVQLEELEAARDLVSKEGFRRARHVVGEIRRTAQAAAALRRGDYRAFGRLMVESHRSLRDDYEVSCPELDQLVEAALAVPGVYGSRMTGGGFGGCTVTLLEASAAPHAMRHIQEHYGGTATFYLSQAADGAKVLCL
Chain of Thyrotropin-releasing hormone receptor (Homo sapiens) (P34981 whole entry, looked up): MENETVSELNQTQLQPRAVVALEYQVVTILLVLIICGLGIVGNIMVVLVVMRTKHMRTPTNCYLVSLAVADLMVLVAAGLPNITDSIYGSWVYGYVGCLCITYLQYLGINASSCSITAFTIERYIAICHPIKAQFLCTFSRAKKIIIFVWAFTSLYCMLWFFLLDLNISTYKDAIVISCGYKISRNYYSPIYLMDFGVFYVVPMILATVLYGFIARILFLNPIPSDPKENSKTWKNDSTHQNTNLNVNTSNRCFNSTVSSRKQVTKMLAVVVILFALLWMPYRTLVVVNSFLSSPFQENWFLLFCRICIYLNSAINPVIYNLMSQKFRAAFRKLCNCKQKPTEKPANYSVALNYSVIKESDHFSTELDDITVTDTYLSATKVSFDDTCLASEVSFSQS
Chain of M-phase phosphoprotein 8 (Homo sapiens) (Q99549 whole entry, looked up): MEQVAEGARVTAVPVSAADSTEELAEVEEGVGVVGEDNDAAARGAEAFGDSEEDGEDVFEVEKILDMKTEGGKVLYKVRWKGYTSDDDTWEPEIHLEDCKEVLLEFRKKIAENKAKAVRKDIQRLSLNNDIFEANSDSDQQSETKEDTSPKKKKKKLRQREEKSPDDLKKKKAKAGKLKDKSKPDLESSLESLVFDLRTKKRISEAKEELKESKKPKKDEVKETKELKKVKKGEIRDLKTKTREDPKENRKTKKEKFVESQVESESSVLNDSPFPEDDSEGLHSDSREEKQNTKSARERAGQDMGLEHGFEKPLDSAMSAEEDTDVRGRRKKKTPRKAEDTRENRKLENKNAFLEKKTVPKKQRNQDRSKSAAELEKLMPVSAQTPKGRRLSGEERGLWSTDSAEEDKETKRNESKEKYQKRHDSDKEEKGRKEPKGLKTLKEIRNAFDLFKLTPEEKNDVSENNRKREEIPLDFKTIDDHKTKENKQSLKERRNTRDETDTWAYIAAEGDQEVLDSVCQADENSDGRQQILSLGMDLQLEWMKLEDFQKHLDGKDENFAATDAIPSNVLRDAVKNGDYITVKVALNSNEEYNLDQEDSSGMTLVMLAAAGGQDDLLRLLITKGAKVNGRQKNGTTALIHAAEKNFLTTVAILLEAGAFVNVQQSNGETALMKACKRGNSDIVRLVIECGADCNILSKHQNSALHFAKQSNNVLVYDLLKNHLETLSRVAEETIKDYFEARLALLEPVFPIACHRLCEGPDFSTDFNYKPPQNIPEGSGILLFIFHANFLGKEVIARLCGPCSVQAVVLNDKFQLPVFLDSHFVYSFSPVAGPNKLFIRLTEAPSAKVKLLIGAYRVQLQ
Chain of Voltage-gated inwardly rectifying potassium channel KCNH2 (Homo sapiens) (Q12809 whole entry, looked up): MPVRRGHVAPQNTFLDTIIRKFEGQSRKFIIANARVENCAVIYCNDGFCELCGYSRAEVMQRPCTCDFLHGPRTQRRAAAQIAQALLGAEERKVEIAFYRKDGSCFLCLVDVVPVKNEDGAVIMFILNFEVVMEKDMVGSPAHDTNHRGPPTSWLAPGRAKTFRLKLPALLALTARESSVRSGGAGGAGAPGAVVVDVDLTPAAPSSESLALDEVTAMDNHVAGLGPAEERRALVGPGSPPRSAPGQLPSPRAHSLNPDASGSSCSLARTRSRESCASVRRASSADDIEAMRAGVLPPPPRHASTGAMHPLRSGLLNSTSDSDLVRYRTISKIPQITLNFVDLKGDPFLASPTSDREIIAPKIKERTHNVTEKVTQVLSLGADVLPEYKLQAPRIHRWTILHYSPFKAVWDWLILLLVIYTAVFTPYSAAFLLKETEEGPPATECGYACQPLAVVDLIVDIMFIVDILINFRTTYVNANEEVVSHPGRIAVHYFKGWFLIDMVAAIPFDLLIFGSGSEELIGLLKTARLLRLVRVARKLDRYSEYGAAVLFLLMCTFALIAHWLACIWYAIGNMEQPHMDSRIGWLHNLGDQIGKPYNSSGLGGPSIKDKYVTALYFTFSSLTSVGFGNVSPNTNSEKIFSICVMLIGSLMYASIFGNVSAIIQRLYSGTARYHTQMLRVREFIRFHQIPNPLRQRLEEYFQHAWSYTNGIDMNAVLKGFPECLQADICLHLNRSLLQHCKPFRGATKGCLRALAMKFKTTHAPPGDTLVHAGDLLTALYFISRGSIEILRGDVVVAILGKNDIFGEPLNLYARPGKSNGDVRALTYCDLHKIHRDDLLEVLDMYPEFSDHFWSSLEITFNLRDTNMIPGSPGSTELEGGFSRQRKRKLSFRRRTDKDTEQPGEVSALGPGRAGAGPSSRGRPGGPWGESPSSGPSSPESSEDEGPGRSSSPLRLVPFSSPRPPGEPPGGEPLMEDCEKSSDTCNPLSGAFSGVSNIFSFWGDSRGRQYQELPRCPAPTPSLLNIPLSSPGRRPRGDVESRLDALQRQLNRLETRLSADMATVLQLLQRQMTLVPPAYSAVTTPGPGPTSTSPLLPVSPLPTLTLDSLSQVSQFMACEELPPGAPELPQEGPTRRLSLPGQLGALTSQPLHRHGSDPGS

N[C@H](CCCCCP(=O)(O)O)C(=O)O
inactive: Potency [1] | Potency [2] | Potency [3] | Potency [4] | Potency [5] | Potency [6] | Potency [7] | Potency [8] | outcome [9] | Potency [10] | Potency [11] | Potency [12] | Potency [13] | Potency [14] | Potency [15] | outcome [16] | outcome [17] | activation [18] -0.125% | outcome [19] | Potency [20] | Potency [21] | Potency [22] | Potency [23] | Potency [24]
